The panel holds about 83,000 compounds, 20% with a hit somewhere; the sample as a whole holds those more often.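 Cells were grown in 96-well plates and exposed to the test compound at a single concentration for 48 hours; results are reported as percent growth, with values below 10 considered active.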 Active and inactive are the calls of the source.
What was measured:
Test in all cases: NCI-60 one-dose screen, 48 h (100 = growth as untreated, 0 = no growth, -100 = all killed)
Conditions in all cases: 10 µM unless noted
SR leukemia = test system: SR leukemia
OVCAR-8 ovarian = test system: OVCAR-8 ovarian
OVCAR-5 ovarian = test system: OVCAR-5 ovarian
OVCAR-4 ovarian = test system: OVCAR-4 ovarian
SK-OV-3 ovarian = test system: SK-OV-3 ovarian
IGROV1 ovarian = test system: IGROV1 ovarian
OVCAR-3 ovarian = test system: OVCAR-3 ovarian
HS 578T breast = test system: HS 578T breast
NCI/ADR-RES ovarian = test system: NCI/ADR-RES ovarian
T-47D breast = test system: T-47D breast
BT-549 breast = test system: BT-549 breast
MDA-MB-435 melanoma = test system: MDA-MB-435 melanoma
SW-620 colon = test system: SW-620 colon
MCF7 breast = test system: MCF7 breast
HCT-116 colon = test system: HCT-116 colon
HCC-2998 colon = test system: HCC-2998 colon
KM12 colon = test system: KM12 colon

Measured: growth

O=C(Nc1ccc(Cl)cc1)C1=NCCCCN1
inactive: SR leukemia 116% | OVCAR-8 ovarian 91% | OVCAR-5 ovarian 85.6% | OVCAR-4 ovarian 109% | SK-OV-3 ovarian 88.1% | IGROV1 ovarian 79.8% | OVCAR-3 ovarian 96.9% | HS 578T breast 97.9% | NCI/ADR-RES ovarian 89.3% | T-47D breast 68.6% | BT-549 breast 91.3% | MDA-MB-435 melanoma 72.6% | SW-620 colon 63.8% | MCF7 breast 81.5% | HCT-116 colon 80% | HCC-2998 colon 96.2% | KM12 colon 71.2%

Nc1ncnc2c1N=C(c1ccc([N+](=O)[O-])cc1)CC(c1ccc3c(c1)OCO3)N2 (stereo not given)
inactive: SR leukemia 85.3% | OVCAR-5 ovarian 91.7% | OVCAR-4 ovarian 95.5% | SK-OV-3 ovarian 91.1% | IGROV1 ovarian 51.1% | OVCAR-3 ovarian 90.6% | HS 578T breast 80.7% | NCI/ADR-RES ovarian 77.6% | T-47D breast 93% | BT-549 breast 86.6% | MDA-MB-435 melanoma 94% | SW-620 colon 92% | MCF7 breast 72.7% | HCT-116 colon 83.3% | HCC-2998 colon 53.8% | KM12 colon 89.4%

Cn1ccnc1C(=O)/C=C/c1ccc(C(=O)Nc2ccccc2F)cc1
active: SR leukemia 6.83% | OVCAR-3 ovarian -4.52% | MDA-MB-435 melanoma 1.95% | HCT-116 colon 8.83%
inactive: OVCAR-8 ovarian 15.6% | OVCAR-5 ovarian 18% | OVCAR-4 ovarian 37.7% | SK-OV-3 ovarian 51.9% | IGROV1 ovarian 13.5% | HS 578T breast 17.1% | NCI/ADR-RES ovarian 21.7% | T-47D breast 38.3% | SW-620 colon 13.5% | MCF7 breast 13.4% | HCC-2998 colon 88% | KM12 colon 13.8%

Cn1cc(-c2nc(-c3c[nH]c4ccncc34)cs2)c2cc(F)ccc21
inactive: SK-OV-3 ovarian 62.1% | BT-549 breast 69.6%
active: SR leukemia -36.8% | OVCAR-8 ovarian -60.1% | OVCAR-5 ovarian -91.1% | OVCAR-4 ovarian -54.4% | IGROV1 ovarian -87.2% | OVCAR-3 ovarian -94.7% | HS 578T breast -44.9% | NCI/ADR-RES ovarian -73.7% | T-47D breast -52.2% | MDA-MB-435 melanoma -91% | SW-620 colon -65.7% | MCF7 breast -71.5% | HCT-116 colon -95.4% | HCC-2998 colon -80.6% | KM12 colon -95.1%

COc1cc2c(c(OC)c1OC)CCC(c1cccc(C(=O)Nc3ccccc3Br)c1)O2 (stereo not given)
inactive: SR leukemia 75.6% | OVCAR-8 ovarian 80.1% | OVCAR-5 ovarian 90.6% | OVCAR-4 ovarian 85.3% | SK-OV-3 ovarian 81% | IGROV1 ovarian 89.2% | OVCAR-3 ovarian 100% | HS 578T breast 86.2% | NCI/ADR-RES ovarian 99.2% | T-47D breast 68.6% | BT-549 breast 69.6% | SW-620 colon 99.6% | MCF7 breast 91.8% | HCT-116 colon 74.7% | HCC-2998 colon 90% | KM12 colon 101%

CCN(CC)c1ccc(/C=N/NC(=O)c2ccccc2Nc2ccnc(C(F)(F)F)c2)c(O)c1
inactive: SR leukemia 65.1% | OVCAR-8 ovarian 35.1% | OVCAR-5 ovarian 57.3% | OVCAR-4 ovarian 33.1% | SK-OV-3 ovarian 19.9% | IGROV1 ovarian 47.5% | OVCAR-3 ovarian 36.7% | HS 578T breast 61.1% | NCI/ADR-RES ovarian 17.3% | T-47D breast 22.3% | MDA-MB-435 melanoma 29.3% | SW-620 colon 37.3% | MCF7 breast 20.4% | HCT-116 colon 27.7% | KM12 colon 31.4%

CN1C(=O)N(C)C2C1NN=c1s/c(=C\c3ccccc3F)c(=O)n12 (stereo not given)
inactive: SR leukemia 18.2% | OVCAR-8 ovarian 10.1% | OVCAR-5 ovarian 25.6% | OVCAR-4 ovarian 49% | SK-OV-3 ovarian 33.8% | IGROV1 ovarian 20.8% | T-47D breast 52.6% | BT-549 breast 18.9% | SW-620 colon 18.8% | MCF7 breast 18.6% | HCT-116 colon 14% | KM12 colon 17.4%
active: OVCAR-3 ovarian -3.72% | HS 578T breast 7.57% | NCI/ADR-RES ovarian -13.1% | MDA-MB-435 melanoma -40.2% | HCC-2998 colon 5.08%

N=C(N)c1ccc(-c2ccc(-c3ccc(Cl)cc3Cl)s2)nc1
active: SR leukemia 5.54% | SW-620 colon -63.6% | MCF7 breast -30.5% | HCT-116 colon -69.5% | HCC-2998 colon -33% | KM12 colon -31.5%
inactive: OVCAR-8 ovarian 36.2% | OVCAR-5 ovarian 80.2% | OVCAR-4 ovarian 98.2% | SK-OV-3 ovarian 91.3% | IGROV1 ovarian 50.6% | OVCAR-3 ovarian 64.4% | HS 578T breast 90.1% | NCI/ADR-RES ovarian 96.7% | T-47D breast 81.2% | BT-549 breast 105% | MDA-MB-435 melanoma 62.5%

O=C1CC2C=CCN2C=C1NC(=O)c1ccccc1 (stereo not given)
inactive: SR leukemia 88.7% | OVCAR-8 ovarian 114% | OVCAR-5 ovarian 97.4% | OVCAR-4 ovarian 109% | SK-OV-3 ovarian 113% | IGROV1 ovarian 106% | OVCAR-3 ovarian 105% | HS 578T breast 115% | NCI/ADR-RES ovarian 103% | T-47D breast 99.8% | BT-549 breast 103% | MDA-MB-435 melanoma 105% | SW-620 colon 109% | MCF7 breast 101% | HCT-116 colon 93.6% | HCC-2998 colon 101% | KM12 colon 101%

Cc1ccc(-c2nn(CC(=O)N3CCOCC3)c(N)c2C#N)cc1
inactive: SR leukemia 99% | OVCAR-5 ovarian 105% | OVCAR-4 ovarian 91.8% | SK-OV-3 ovarian 109% | IGROV1 ovarian 106% | OVCAR-3 ovarian 113% | HS 578T breast 93.1% | NCI/ADR-RES ovarian 108% | T-47D breast 105% | BT-549 breast 98.7% | MDA-MB-435 melanoma 99.2% | SW-620 colon 104% | MCF7 breast 92.5% | HCT-116 colon 101% | HCC-2998 colon 102% | KM12 colon 108%

CCOC(=O)CCC(=O)P(=O)(O)O
active: SR leukemia 4.41%
inactive: OVCAR-8 ovarian 97.1% | OVCAR-5 ovarian 116% | OVCAR-4 ovarian 115% | SK-OV-3 ovarian 80.5% | IGROV1 ovarian 110% | OVCAR-3 ovarian 115% | HS 578T breast 114% | NCI/ADR-RES ovarian 102% | T-47D breast 98.6% | BT-549 breast 101% | MDA-MB-435 melanoma 125% | SW-620 colon 96.5% | MCF7 breast 110% | HCT-116 colon 86.2% | KM12 colon 112%

COc1cccc(-c2nn(-c3ccccc3)cc2-c2ccnc(-c3cccnc3)c2)c1
inactive: SR leukemia 74.9% | OVCAR-8 ovarian 105% | OVCAR-5 ovarian 95.9% | OVCAR-4 ovarian 82.7% | SK-OV-3 ovarian 104% | IGROV1 ovarian 94.8% | OVCAR-3 ovarian 96.8% | HS 578T breast 120% | NCI/ADR-RES ovarian 90.6% | T-47D breast 76.9% | BT-549 breast 98.5% | MDA-MB-435 melanoma 97.7% | SW-620 colon 109% | MCF7 breast 87.1% | HCT-116 colon 85.7% | HCC-2998 colon 96.4% | KM12 colon 94.7%

CN1CCN(c2ccc(Nc3ncc4[nH]c(=O)n(Cc5ccccc5N)c4n3)cc2)CC1
inactive: SR leukemia 91% | OVCAR-8 ovarian 98.4% | OVCAR-5 ovarian 79.1% | OVCAR-4 ovarian 93.6% | IGROV1 ovarian 77.6% | OVCAR-3 ovarian 102% | HS 578T breast 69.8% | NCI/ADR-RES ovarian 102% | T-47D breast 75.3% | BT-549 breast 97.8% | MDA-MB-435 melanoma 104% | SW-620 colon 95.3% | MCF7 breast 87.8% | HCT-116 colon 91.5% | HCC-2998 colon 96.4% | KM12 colon 101%

O=C1OCC2=C1C(c1cccc(F)c1)c1cc3c(cc1N2CCO)CCC3 (stereo not given)
inactive: SR leukemia 12.3% | OVCAR-8 ovarian 13.5% | OVCAR-5 ovarian 36.2% | OVCAR-4 ovarian 48.8% | IGROV1 ovarian 23.5% | HS 578T breast 41.2% | NCI/ADR-RES ovarian 13.3% | T-47D breast 52.6% | BT-549 breast 39.5% | SW-620 colon 26.3% | MCF7 breast 19.7% | HCT-116 colon 10.5% | KM12 colon 13.4%
active: OVCAR-3 ovarian -24.9% | MDA-MB-435 melanoma -36.9% | HCC-2998 colon 7.85%

COc1cc(CNC(=O)CCCC/C=C/C(C)C)ccc1OCc1cn(-c2ccc(C(F)(F)F)cc2)nn1
inactive: SR leukemia 70.4% | OVCAR-8 ovarian 41.1% | OVCAR-5 ovarian 96.6% | OVCAR-4 ovarian 98.6% | SK-OV-3 ovarian 91.3% | IGROV1 ovarian 58.7% | OVCAR-3 ovarian 107% | HS 578T breast 80.4% | NCI/ADR-RES ovarian 48.2% | T-47D breast 70.2% | BT-549 breast 84.5% | MDA-MB-435 melanoma 107% | SW-620 colon 41.3% | MCF7 breast 75.2% | HCC-2998 colon 94.8% | KM12 colon 81.2%
active: HCT-116 colon 2.97%

Cc1ccc(S(=O)(=O)c2nc(-c3ccccc3)oc2S(C)=O)cc1 (stereo not given)
inactive: OVCAR-5 ovarian 45% | OVCAR-4 ovarian 37.3% | HS 578T breast 78.9% | NCI/ADR-RES ovarian 70.1% | BT-549 breast 27.5% | MDA-MB-435 melanoma 37% | HCC-2998 colon 70.5% | KM12 colon 49.8%
active: SR leukemia -26.8% | IGROV1 ovarian -50.6% | OVCAR-3 ovarian -89.3% | T-47D breast -49% | SW-620 colon -55.4% | MCF7 breast -20% | HCT-116 colon -20.3%

COc1ccc(-c2ccc(-c3ccc(C(=N)N)o3)o2)cc1
active: SR leukemia -4.13% | OVCAR-3 ovarian -27.8% | MDA-MB-435 melanoma -65.4% | HCT-116 colon -5.19% | HCC-2998 colon -48.7%
inactive: OVCAR-8 ovarian 28.9% | OVCAR-5 ovarian 38.4% | OVCAR-4 ovarian 58.8% | SK-OV-3 ovarian 35.8% | IGROV1 ovarian 57.1% | HS 578T breast 56.2% | NCI/ADR-RES ovarian 14.4% | T-47D breast 26.7% | SW-620 colon 12.9% | MCF7 breast 10.4% | KM12 colon 11%

CO[C@]12C=C/C(=C(/C(=O)OCc3cccnc3)C(=O)CCCCCCCC[C@]3(OC)C=C/C(=C(/C(=O)OCc4cccnc4)C(=O)CCCCCCCC1)O3)O2
active: SR leukemia -20.7% | OVCAR-8 ovarian 7.77% | OVCAR-5 ovarian -52.1% | OVCAR-4 ovarian -65.6% | SK-OV-3 ovarian -0.89% | IGROV1 ovarian -66.7% | OVCAR-3 ovarian -95.5% | NCI/ADR-RES ovarian -23.9% | T-47D breast -17.2% | BT-549 breast -67.8% | MDA-MB-435 melanoma -42.4% | SW-620 colon -33.3% | MCF7 breast -56.3% | HCT-116 colon -86% | HCC-2998 colon -90.6% | KM12 colon -86.5%
inactive: HS 578T breast 30.6%

COc1cc(/C=C/c2cc(/C=C/c3ccc(O)c(OC)c3)n(C(=O)Nc3ccc(C)cc3C)n2)ccc1O
active: SR leukemia -2.07% | OVCAR-8 ovarian -34.7% | OVCAR-5 ovarian -4.24% | OVCAR-4 ovarian 7.87% | IGROV1 ovarian -1.75% | OVCAR-3 ovarian -37.3% | HS 578T breast -15% | NCI/ADR-RES ovarian 7.64% | T-47D breast -22.5% | BT-549 breast -33.8% | MDA-MB-435 melanoma -40.9% | SW-620 colon -10.9% | MCF7 breast -3.78% | HCT-116 colon 1.48% | HCC-2998 colon 4.28% | KM12 colon -9.35%
